Targets with a hit are over-represented here; the source holds about 8,800 in all. About 0.5% of all pairs of compound and target were hits. Values without a mark were called inactive.
Experiments:
Test in all cases: log2 fold change, soluble protein after heating vs DMSO (PISA); higher = thermal stabilisation; K562 lysate, 10 uM; active = over 0.2 and 3.5 SD of the protein, either way, in both replicates (recomputed)
alvocidib = compound: CN1CC[C@H](c2c(O)cc(O)c3c(=O)cc(-c4ccccc4Cl)oc23)[C@H](O)C1 [alvocidib]
Method in brief: (§1)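 Following dounce homogenisation of K562 pellets in PBS pH 7.4 with 1 mM MgCl2, crude extract at 1 mg/mL protein was incubated for 30 min with 10 μM compound. Aliquots were then heated for 3 min over 48°C-58°C and pooled, NP-40 was added to 0.5% at 4°C, and soluble protein was recovered as the supernatant at 21,000xg for 90 min. Channel-sum-equalised TMTpro 16plex LC-MS/MS quantified this protein. Each value, from duplicates, is a log-two fold change in thermal stability relative to solvent controls.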

Tubastatin A = compound: CN1CCc2c(c3ccccc3n2Cc2ccc(C(=O)NO)cc2)C1 [Tubastatin A]
Method in brief: as §1

[1] = compound: CNC(=O)C1=CC=CC=C1NC2=NC(=NC=C2Cl)NC3=C(C=C(C=C3)N4CCOCC4)OC
Method in brief: as §1

defactinib = compound: CNC(=O)c1ccc(Nc2ncc(C(F)(F)F)c(NCc3nccnc3N(C)S(C)(=O)=O)n2)cc1 [defactinib]
Method in brief: as §1

[2] = compound: CNc1nc(-c2ccc3c(N)n[nH]c3c2)cc(N2C[C@@H](C(=O)NC3CCCCC3)CC[C@H]2C)n1
Method in brief: as §1

encorafenib = compound: COC(=O)N[C@@H](C)CNc1nccc(-c2cn(C(C)C)nc2-c2cc(Cl)cc(NS(C)(=O)=O)c2F)n1 [encorafenib]
Method in brief: as §1

[3] = compound: COC(=O)[C@H](CCSC)NC(=O)C1=C(C=C(C=C1)NC[C@H](CS)N)C2=CC=CC=C2
Method in brief: as §1

alisertib = compound: COc1cc(Nc2ncc3c(n2)-c2ccc(Cl)cc2C(c2c(F)cccc2OC)=NC3)ccc1C(=O)O [alisertib]
Method in brief: as §1

[4] = compound: COc1cc2nc(-c3cc(F)ccc3O)nc(N[C@@H]3CNC[C@H]3C(C)(C)O)c2cc1OC
Method in brief: as §1

gefitinib = compound: COc1cc2ncnc(Nc3ccc(F)c(Cl)c3)c2cc1OCCCN1CCOCC1 [gefitinib]
Method in brief: as §1

lapatinib = compound: CS(=O)(=O)CCNCc1ccc(-c2ccc3ncnc(Nc4ccc(OCc5cccc(F)c5)c(Cl)c4)c3c2)o1 [lapatinib]
Method in brief: as §1

pictilisib = compound: CS(=O)(=O)N1CCN(Cc2cc3nc(-c4cccc5[nH]ncc45)nc(N4CCOCC4)c3s2)CC1 [pictilisib]
Method in brief: as §1

crizotinib = compound: C[C@@H](Oc1cc(-c2cnn(C3CCNCC3)c2)cnc1N)c1c(Cl)ccc(F)c1Cl [crizotinib]
Method in brief: as §1

[5] = compound: C[C@H](C1=CC=C(C=C1)C(=O)NC2=C3C=CNC3=NC=C2)N
Method in brief: as §1

duvelisib = compound: C[C@H](Nc1ncnc2nc[nH]c12)c1cc2cccc(Cl)c2c(=O)n1-c1ccccc1 [duvelisib]
Method in brief: as §1

gandotinib = compound: Cc1cc(Nc2cc(CN3CCOCC3)c3nc(C)c(Cc4ccc(Cl)cc4F)n3n2)n[nH]1 [gandotinib]
Method in brief: as §1

tozasertib = compound: Cc1cc(Nc2cc(N3CCN(C)CC3)nc(Sc3ccc(NC(=O)C4CC4)cc3)n2)n[nH]1 [tozasertib]
Method in brief: as §1

doramapimod = compound: Cc1ccc(-n2nc(C(C)(C)C)cc2NC(=O)Nc2ccc(OCCN3CCOCC3)c3ccccc23)cc1 [doramapimod]
Method in brief: as §1

bafetinib = compound: Cc1ccc(NC(=O)c2ccc(CN3CC[C@H](N(C)C)C3)c(C(F)(F)F)c2)cc1Nc1nccc(-c2cncnc2)n1 [bafetinib]
Method in brief: as §1

[6] = compound: Cc1cccc(CC(=O)N2CCc3c2ccc(-c2cn(C)c4ncnc(N)c24)c3F)n1
Method in brief: as §1

## SP1 (UniProt P08047)
alvocidib
  log2 fold change: -0.017
Tubastatin A
  log2 fold change: -0.013
[1]
  log2 fold change: 0.053
defactinib
  log2 fold change: 0.03
[2]
  log2 fold change: 0.104
encorafenib
  log2 fold change: 0.073
[3]
  log2 fold change: -0.087
alisertib
  log2 fold change: 0.005
[4]
  log2 fold change: -0.06
gefitinib
  log2 fold change: 0.003
lapatinib
  log2 fold change: 0.077
pictilisib
  log2 fold change: 0.009
crizotinib
  log2 fold change: 0.022
[5]
  log2 fold change: -0.024
duvelisib
  log2 fold change: -0.063
gandotinib
  log2 fold change: 0.056
tozasertib
  log2 fold change: -0.049
doramapimod
  log2 fold change: 0.095
bafetinib
  log2 fold change: -0.027
[6]
  log2 fold change: 0.031

## SMIM12 (UniProt Q96EX1)
Sequence of UniProt Q96EX1 (Q96EX1 whole entry, looked up): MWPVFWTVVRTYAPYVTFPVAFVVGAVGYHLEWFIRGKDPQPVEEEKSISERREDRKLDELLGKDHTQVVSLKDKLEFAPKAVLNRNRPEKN
alvocidib
  log2 fold change: 0.22
Tubastatin A
  log2 fold change: 0.007
[1]
  log2 fold change: 0.065
defactinib
  log2 fold change: 0.025
[2]
  log2 fold change: 0.07
encorafenib
  log2 fold change: -0.067
[3]
  log2 fold change: -0.018
alisertib
  log2 fold change: 0.018
[4]
  log2 fold change: -0.044
gefitinib
  log2 fold change: -0.033
lapatinib
  log2 fold change: 0.014
pictilisib
  log2 fold change: 0.022
crizotinib
  log2 fold change: -0.024
[5]
  log2 fold change: 0.417 (active)
duvelisib
  log2 fold change: -0.061
gandotinib
  log2 fold change: -0.191
tozasertib
  log2 fold change: -0.009
doramapimod
  log2 fold change: 0.077
bafetinib
  log2 fold change: -0.083
[6]
  log2 fold change: -0.153

## SVIP (UniProt Q8NHG7)
Sequence of UniProt Q8NHG7 (Q8NHG7 whole entry, looked up): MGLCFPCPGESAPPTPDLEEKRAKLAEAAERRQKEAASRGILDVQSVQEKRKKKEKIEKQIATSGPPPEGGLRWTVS
alvocidib
  log2 fold change: -0.014
Tubastatin A
  log2 fold change: 0.028
[1]
  log2 fold change: -0.017
defactinib
  log2 fold change: 0.025
[2]
  log2 fold change: 0.098
encorafenib
  log2 fold change: -0.042
[3]
  log2 fold change: -0.055
alisertib
  log2 fold change: 0.05
[4]
  log2 fold change: -0.039
gefitinib
  log2 fold change: -0.099
lapatinib
  log2 fold change: 0.005
pictilisib
  log2 fold change: -0.03
crizotinib
  log2 fold change: -0.037
[5]
  log2 fold change: 0.027
duvelisib
  log2 fold change: -0.013
gandotinib
  log2 fold change: 0.01
tozasertib
  log2 fold change: 0.037
doramapimod
  log2 fold change: 0.021
bafetinib
  log2 fold change: -0.008
[6]
  log2 fold change: 0.032

## SRPK1 (UniProt Q96SB4)
Sequence of UniProt Q96SB4 (Q96SB4 whole entry, looked up): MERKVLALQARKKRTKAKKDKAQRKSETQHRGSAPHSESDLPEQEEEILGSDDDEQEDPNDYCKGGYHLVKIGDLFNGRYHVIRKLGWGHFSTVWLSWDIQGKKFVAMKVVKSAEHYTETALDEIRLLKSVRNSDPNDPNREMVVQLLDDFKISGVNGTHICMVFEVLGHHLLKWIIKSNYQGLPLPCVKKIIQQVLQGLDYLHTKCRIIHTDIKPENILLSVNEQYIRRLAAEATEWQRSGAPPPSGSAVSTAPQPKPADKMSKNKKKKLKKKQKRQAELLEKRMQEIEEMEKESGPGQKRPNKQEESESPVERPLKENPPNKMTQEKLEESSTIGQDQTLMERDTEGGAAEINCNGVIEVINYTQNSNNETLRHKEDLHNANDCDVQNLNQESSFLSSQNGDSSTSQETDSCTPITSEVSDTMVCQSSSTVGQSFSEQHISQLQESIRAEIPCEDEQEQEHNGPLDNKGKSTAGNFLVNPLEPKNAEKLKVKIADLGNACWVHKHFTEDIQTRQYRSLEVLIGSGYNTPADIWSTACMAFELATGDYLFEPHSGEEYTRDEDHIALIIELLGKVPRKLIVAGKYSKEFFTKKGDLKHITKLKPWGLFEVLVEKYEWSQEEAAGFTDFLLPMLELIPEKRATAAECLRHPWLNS
alvocidib
  log2 fold change: 0.286 (active)
Tubastatin A
  log2 fold change: -0.062
[1]
  log2 fold change: 0.189
defactinib
  log2 fold change: 0.106
[2]
  log2 fold change: 0.008
encorafenib
  log2 fold change: -0.029
[3]
  log2 fold change: 0.102
alisertib
  log2 fold change: 0.006
[4]
  log2 fold change: 0.015
gefitinib
  log2 fold change: 0.018
lapatinib
  log2 fold change: -0.006
pictilisib
  log2 fold change: 0.008
crizotinib
  log2 fold change: -0.089
[5]
  log2 fold change: 0.1
duvelisib
  log2 fold change: 0.025
gandotinib
  log2 fold change: 0.17
tozasertib
  log2 fold change: -0.016
doramapimod
  log2 fold change: 0.233
bafetinib
  log2 fold change: -0.028
[6]
  log2 fold change: -0.054

## SLC27A4 (UniProt Q6P1M0)
Sequence of UniProt Q6P1M0 (Q6P1M0 whole entry, looked up): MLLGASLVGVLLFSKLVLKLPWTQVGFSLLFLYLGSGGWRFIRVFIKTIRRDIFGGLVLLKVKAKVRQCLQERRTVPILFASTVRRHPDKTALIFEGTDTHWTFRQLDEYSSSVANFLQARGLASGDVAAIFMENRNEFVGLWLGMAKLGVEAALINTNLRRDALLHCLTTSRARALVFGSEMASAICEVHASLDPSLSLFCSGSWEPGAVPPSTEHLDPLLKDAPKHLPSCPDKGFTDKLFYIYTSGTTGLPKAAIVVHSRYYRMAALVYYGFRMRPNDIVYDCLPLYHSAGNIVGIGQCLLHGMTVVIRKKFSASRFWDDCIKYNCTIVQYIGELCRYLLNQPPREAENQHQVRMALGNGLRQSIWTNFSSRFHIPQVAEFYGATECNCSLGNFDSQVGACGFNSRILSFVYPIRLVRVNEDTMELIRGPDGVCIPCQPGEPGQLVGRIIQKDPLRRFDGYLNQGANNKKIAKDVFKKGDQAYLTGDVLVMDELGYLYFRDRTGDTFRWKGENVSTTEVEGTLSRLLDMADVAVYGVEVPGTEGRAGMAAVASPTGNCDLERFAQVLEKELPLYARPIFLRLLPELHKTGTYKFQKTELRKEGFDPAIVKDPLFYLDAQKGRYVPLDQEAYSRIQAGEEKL
alvocidib
  log2 fold change: -0.019
Tubastatin A
  log2 fold change: -0.021
[1]
  log2 fold change: -0.009
defactinib
  log2 fold change: -0.157
[2]
  log2 fold change: -0.062
encorafenib
  log2 fold change: 0.135
[3]
  log2 fold change: 0.006
alisertib
  log2 fold change: 0.039
[4]
  log2 fold change: 0.062
gefitinib
  log2 fold change: -0.067
lapatinib
  log2 fold change: -0.052
pictilisib
  log2 fold change: -0.005
crizotinib
  log2 fold change: -0.049
[5]
  log2 fold change: -0.04
duvelisib
  log2 fold change: 0.037
gandotinib
  log2 fold change: 0.095
tozasertib
  log2 fold change: -0.045
doramapimod
  log2 fold change: 0.149
bafetinib
  log2 fold change: -0.057
[6]
  log2 fold change: 0.052

## SPG11 (UniProt Q96JI7)
Sequence of UniProt Q96JI7 (Q96JI7 whole entry, looked up): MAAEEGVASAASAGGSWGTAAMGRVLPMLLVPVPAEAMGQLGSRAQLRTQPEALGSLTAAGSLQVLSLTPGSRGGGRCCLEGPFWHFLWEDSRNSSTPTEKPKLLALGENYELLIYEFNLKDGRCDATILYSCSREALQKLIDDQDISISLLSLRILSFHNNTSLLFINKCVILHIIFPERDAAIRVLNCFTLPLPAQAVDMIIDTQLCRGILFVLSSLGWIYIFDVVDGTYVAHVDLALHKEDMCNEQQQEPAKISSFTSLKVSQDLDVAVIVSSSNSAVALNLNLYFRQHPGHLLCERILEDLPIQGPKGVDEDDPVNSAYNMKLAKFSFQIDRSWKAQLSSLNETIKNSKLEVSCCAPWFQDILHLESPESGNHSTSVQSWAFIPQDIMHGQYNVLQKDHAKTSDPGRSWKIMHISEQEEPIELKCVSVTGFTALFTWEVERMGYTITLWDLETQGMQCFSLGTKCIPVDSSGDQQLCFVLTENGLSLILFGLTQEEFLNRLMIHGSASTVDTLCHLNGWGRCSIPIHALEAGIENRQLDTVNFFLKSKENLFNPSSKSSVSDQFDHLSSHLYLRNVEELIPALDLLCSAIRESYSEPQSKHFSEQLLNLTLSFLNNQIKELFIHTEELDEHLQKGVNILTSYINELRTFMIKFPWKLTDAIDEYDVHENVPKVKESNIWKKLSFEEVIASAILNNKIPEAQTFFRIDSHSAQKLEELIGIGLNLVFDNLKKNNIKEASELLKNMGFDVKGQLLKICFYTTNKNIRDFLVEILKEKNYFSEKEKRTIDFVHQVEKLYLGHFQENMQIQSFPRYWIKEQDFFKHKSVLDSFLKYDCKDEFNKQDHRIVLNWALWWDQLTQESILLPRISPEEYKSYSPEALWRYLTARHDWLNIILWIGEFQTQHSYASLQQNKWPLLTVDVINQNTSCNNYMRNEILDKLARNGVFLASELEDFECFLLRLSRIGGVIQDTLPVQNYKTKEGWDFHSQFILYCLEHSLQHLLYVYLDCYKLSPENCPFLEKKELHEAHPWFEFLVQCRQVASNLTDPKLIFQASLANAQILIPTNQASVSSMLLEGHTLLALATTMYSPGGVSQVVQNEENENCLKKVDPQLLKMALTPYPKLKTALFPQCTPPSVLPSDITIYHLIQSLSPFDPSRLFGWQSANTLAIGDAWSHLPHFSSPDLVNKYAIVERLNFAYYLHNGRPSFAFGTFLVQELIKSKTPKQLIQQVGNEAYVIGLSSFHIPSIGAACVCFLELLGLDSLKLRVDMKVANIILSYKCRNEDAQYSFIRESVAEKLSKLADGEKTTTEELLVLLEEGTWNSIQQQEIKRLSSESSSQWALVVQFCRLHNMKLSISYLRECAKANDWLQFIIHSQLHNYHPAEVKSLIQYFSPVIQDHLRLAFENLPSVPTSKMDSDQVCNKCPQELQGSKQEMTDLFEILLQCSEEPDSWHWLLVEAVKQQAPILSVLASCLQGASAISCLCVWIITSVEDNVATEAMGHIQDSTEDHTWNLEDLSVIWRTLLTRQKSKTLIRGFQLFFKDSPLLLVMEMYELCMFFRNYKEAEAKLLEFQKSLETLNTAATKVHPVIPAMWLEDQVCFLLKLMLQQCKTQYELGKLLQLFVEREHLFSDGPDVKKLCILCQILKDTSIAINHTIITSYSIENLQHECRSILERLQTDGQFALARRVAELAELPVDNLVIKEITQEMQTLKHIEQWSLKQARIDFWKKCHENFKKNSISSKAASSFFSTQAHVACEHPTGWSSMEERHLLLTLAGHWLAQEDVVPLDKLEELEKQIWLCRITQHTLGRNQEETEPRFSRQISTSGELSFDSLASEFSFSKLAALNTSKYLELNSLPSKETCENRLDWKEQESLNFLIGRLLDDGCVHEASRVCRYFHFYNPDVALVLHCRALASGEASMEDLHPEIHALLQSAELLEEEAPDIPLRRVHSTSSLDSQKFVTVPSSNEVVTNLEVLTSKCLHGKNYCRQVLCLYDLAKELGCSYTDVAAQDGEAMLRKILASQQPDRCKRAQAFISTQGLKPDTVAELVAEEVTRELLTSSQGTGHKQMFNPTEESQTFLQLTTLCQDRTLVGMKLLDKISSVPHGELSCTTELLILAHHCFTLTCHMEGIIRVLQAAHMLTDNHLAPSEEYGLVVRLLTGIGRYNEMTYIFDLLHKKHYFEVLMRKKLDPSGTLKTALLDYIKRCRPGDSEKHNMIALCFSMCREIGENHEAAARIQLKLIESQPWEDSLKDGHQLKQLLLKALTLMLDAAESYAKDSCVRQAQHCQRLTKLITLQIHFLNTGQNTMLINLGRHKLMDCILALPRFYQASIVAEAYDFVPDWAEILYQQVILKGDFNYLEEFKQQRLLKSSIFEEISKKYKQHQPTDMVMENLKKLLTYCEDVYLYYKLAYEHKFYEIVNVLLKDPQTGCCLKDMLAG
alvocidib
  log2 fold change: 0.161
Tubastatin A
  log2 fold change: -0.129
[1]
  log2 fold change: -0.058
defactinib
  log2 fold change: -0.015
[2]
  log2 fold change: -0.003
encorafenib
  log2 fold change: 0.049
[3]
  log2 fold change: 0.088
alisertib
  log2 fold change: -0.041
[4]
  log2 fold change: 0.07
gefitinib
  log2 fold change: -0.024
lapatinib
  log2 fold change: -0.163
pictilisib
  log2 fold change: -0.021
crizotinib
  log2 fold change: -0.102
[5]
  log2 fold change: -0.049
duvelisib
  log2 fold change: 0.048
gandotinib
  log2 fold change: 0
tozasertib
  log2 fold change: 0.047
doramapimod
  log2 fold change: 0.024
bafetinib
  log2 fold change: 0.138
[6]
  log2 fold change: -0.009

## STK25 (UniProt O00506)
Sequence of UniProt O00506 (O00506 whole entry, looked up): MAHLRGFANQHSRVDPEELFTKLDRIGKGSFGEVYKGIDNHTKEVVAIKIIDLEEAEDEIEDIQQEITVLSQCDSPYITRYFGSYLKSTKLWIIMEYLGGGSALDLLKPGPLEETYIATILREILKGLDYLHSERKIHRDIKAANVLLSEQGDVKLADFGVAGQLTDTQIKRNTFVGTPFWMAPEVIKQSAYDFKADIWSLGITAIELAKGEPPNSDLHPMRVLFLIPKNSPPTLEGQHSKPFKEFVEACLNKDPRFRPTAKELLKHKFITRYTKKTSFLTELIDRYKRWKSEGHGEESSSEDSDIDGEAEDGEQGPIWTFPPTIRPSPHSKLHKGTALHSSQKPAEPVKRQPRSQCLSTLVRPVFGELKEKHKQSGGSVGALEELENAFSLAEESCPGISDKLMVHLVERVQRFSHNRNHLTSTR
alvocidib
  log2 fold change: -0.016
Tubastatin A
  log2 fold change: -0.093
[1]
  log2 fold change: 0.023
defactinib
  log2 fold change: 0.147
[2]
  log2 fold change: -0.023
encorafenib
  log2 fold change: 0.025
[3]
  log2 fold change: -0.04
alisertib
  log2 fold change: -0.007
[4]
  log2 fold change: 0.036
gefitinib
  log2 fold change: -0.065
lapatinib
  log2 fold change: -0.058
pictilisib
  log2 fold change: -0.041
crizotinib
  log2 fold change: 0.008
[5]
  log2 fold change: -0.036
duvelisib
  log2 fold change: -0.055
gandotinib
  log2 fold change: 0.18
tozasertib
  log2 fold change: 0.033
doramapimod
  log2 fold change: -0.081
bafetinib
  log2 fold change: 0.001
[6]
  log2 fold change: 0.005

## SQLE (UniProt Q14534)
Sequence of UniProt Q14534 (Q14534 whole entry, looked up): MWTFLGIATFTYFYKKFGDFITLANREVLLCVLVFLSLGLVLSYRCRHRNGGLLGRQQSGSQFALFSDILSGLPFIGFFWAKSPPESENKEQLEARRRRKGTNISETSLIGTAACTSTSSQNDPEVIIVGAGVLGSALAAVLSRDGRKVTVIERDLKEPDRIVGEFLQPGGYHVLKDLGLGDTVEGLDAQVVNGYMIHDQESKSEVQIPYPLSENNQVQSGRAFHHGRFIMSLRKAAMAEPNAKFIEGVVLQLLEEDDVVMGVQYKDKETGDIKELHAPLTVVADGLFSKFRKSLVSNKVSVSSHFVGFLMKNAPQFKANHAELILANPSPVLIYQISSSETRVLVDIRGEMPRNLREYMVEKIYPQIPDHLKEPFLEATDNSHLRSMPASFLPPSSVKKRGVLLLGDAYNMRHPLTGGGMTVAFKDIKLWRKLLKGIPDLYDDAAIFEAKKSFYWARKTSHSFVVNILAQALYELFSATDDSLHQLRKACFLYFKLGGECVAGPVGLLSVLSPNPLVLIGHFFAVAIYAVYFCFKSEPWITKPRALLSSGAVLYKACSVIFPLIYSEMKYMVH
alvocidib
  log2 fold change: 0.003
Tubastatin A
  log2 fold change: 0.377 (active)
[1]
  log2 fold change: 0.018
defactinib
  log2 fold change: -0.009
[2]
  log2 fold change: -0.022
encorafenib
  log2 fold change: 0.002
[3]
  log2 fold change: 0.437 (active)
alisertib
  log2 fold change: 0.059
[4]
  log2 fold change: -0.015
gefitinib
  log2 fold change: -0.045
lapatinib
  log2 fold change: -0.056
pictilisib
  log2 fold change: -0.04
crizotinib
  log2 fold change: -0.057
[5]
  log2 fold change: -0.025
duvelisib
  log2 fold change: -0.057
gandotinib
  log2 fold change: -0.028
tozasertib
  log2 fold change: 0.068
doramapimod
  log2 fold change: -0.035
bafetinib
  log2 fold change: -0.047
[6]
  log2 fold change: 0.031

From the supplement of paper PMC10849652
